Experimental data reported in PubChem BioAssay (NCI).
About 79,000 compounds went through this panel and 15% of them were active in at least one assay; those are over-represented in the sample as a whole. Activity calls are given as the source filed them. No stated cut-off is given here; in the data, active means growth inhibition above about 70%; inactive means the rest.

Experiment: NCI Yeast Anticancer Drug Screen. Data for the cln2 rad14 strain (AID 165);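 further: 0% = growth equal to vehicle treated cultures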
Conditions: S. cerevisiae cln2 rad14 strain, at 50.0 µM (retest, dose inferred, filed as 5.0), stronger effect = higher value
Summary of the method: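 Compounds are applied to the cln2 rad14 yeast strain, and growth is then compared with that of vehicle-treated cultures to give inhibition.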

SMILES | growth inhibition
O=Nc1c(O)ccc2ccccc12.[Fe].[Na+] | 96% (active)
CC(C)Cc1ncc(CC(C)C)n(O)c1=O | 97% (active)
COc1ccc2c(c1)CCc1c-2ccc(C)c1CCC(=O)O | 99% (active)
COc1ccc(/C=C(\C#N)c2ccccc2)cc1OC | 34% (inactive)
CCC(=O)OCC(=O)c1ccc(-c2ccccc2)cc1 | -56% (inactive)
C=C1CC(c2ccc(OCCCN3C(=O)c4ccccc4C3=O)c(OC)c2)OC1=O (stereo not given) | 93% (active)
N[C@H](C(=O)O)[C@@H]1CC(Cl)=NO1 | 96% (active)
Cc1ccc2c(c1)[n+]([O-])c(N)c(C#N)[n+]2[O-] | 98% (active)
Cc1cc(O)c2c(c1)C(=O)c1c(c(O)cc(O)c1-c1c(O)cc(O)c3c1C(=O)c1cc(C)cc(O)c1C3=O)C2=O | 79% (active)
CC(=O)c1csc2c1C(=O)c1scc(C(C)=O)c1C2=O | 36% (inactive)
CCC(CCCN(CC)CCc1ccccc1)OC(=O)c1cc(OC)c(OC)c(OC)c1 (stereo not given) | 0% (inactive)
COC(CCC[N+](C)(C)C)CC[N+](C)(C)C (stereo not given) | 70% (active)
CCC(=O)c1ccc2ccc3ccccc3c2c1 | 45% (inactive)
CN(C)c1nc(N(C)C)oc(=[N+](C)C)n1 | 1% (inactive)
COc1ccc(Cc2ccc(N)cc2)cc1 | 91% (active)
CN(C)CC(CN(C)C)C(=O)c1ccc(Oc2ccccc2)cc1 | 99% (active)
C1C2OC2C2C1C1CC2C2OC12 (stereo not given) | 2% (inactive)
Nc1ccc2c(c1)[nH]c(=O)c1cccc(Cl)c12 | 94% (active)
COc1cccc(C2c3cc4c(cc3OC(Nc3ccccc3)C2C)OCO4)c1O (stereo not given) | 97% (active)
Cc1cc(SC#N)cc(C)c1O | 69% (inactive)

SMILES | growth inhibition
CCN(CC)CCCNc1ncc(C)c2c1c1ccc3c(O)cccc3c1n2C | 8% (inactive)
O=C1c2ccccc2C(O)(C#Cc2ccccc2)c2cnccc21 (stereo not given) | 96% (active)
CC(=O)Nc1nnc(C)s1 | 6% (inactive)
CC1CN(CC(O)c2ccc(Br)cc2)CC(C)O1 (stereo not given) | 46% (inactive)
O=C(C=P(c1ccccc1)(c1ccccc1)c1ccccc1)CC(=S)CC(=O)C=P(c1ccccc1)(c1ccccc1)c1ccccc1 | 61% (inactive)
CN(C)CCC(/C=C/c1ccccc1)=N\Nc1ccc(Cl)cc1Cl | 88% (active)
Oc1c(Cl)cc(Br)cc1Cl | 99% (active)
Cc1ccc2c(ccc(CC(=S)[S-])[n+]2C)c1 | 37% (inactive)
Cc1ccc2c(c1)C(=O)N(CC[P+](c1ccccc1)(c1ccccc1)c1ccccc1)C2=O | 79% (active)
Nc1ncnc2c1c(-c1ccccc1)cn2-c1ccc(Cl)cc1 | 17% (inactive)
Nc1nnc(-c2cc([N+](=O)[O-])cc([N+](=O)[O-])c2)o1 | 20% (inactive)
COc1cc2c(cc1OC)C(Cl)C(c1ccc(F)cc1)=C2Cl (stereo not given) | 6% (inactive)
COc1ccc(C2Oc3c(cccc3OC)C=C2[N+](=O)[O-])cc1 (stereo not given) | 92% (active)
O=C(O)c1cc2cc3ccccc3cc2cc1O | 14% (inactive)
Oc1ccc2ccc3ccccc3c2c1 | 99% (active)
COC(=O)c1ccc(OC)cc1 | -7% (inactive)
Clc1ccc2c(NCCCCCCNc3ccnc4cc(Cl)ccc34)ccnc2c1 | 75% (active)
COc1ccc(C2C3=C(CCC(CN(C)C)C3=O)OC3=C2C(=O)C(CN(C)C)CC3)cc1 (stereo not given) | 1% (inactive)
CC(C)CC(NC(=O)COc1c(Cl)cc(Cl)c(Cl)c1Cl)C(=O)O (stereo not given) | 19% (inactive)
Cc1nc2c(=O)[nH]c3ccc(Cl)cc3c2o1 | 12% (inactive)
